# Screening results as filed in PubChem.
# BAZ2B block = blocks human BAZ2B | AID 504333 | Potency, µM (highest dose often 114 µM), inactives show top-dose activity change, negative = inhibition, actives largely listed as inhibitors | 4.4% of 360,000 active | AlphaScreen BAZ2B-H3K14Ac peptide displacement | Q9UIF8; further: on the % scale 0 is the no-effect control and ±100 the full control effect; nearly all actives have a fitted effect of over 60% in size
#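 AlphaScreen displacement of biotin-H3(5-23)K14Ac peptide (50 nM final) from BAZ2B (50 nM final) in PBS pH 7.4, 0.01% Tween-20; complex preformed 30 min RT, then compounds (top 110 uM) 30 min RT, beads 20 min dark.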
# G9a inh = blocks human histone lysine methyltransferase G9a; Q96KQ7; G9a H3K9 monomethylation, AlphaScreen, 2 h; Potency, µM (doses to about 102 µM), inactives show top-dose activity, negative = inhibition, most hits filed as inhibitors; 8.8% of 350,000 active; AID 504332; further: on the % scale 0 is the no-effect control and ±100 the full control effect; nearly all actives have a fitted effect of over 75% in size
# Target sequence (Q96KQ7 913-1193 limits assumed): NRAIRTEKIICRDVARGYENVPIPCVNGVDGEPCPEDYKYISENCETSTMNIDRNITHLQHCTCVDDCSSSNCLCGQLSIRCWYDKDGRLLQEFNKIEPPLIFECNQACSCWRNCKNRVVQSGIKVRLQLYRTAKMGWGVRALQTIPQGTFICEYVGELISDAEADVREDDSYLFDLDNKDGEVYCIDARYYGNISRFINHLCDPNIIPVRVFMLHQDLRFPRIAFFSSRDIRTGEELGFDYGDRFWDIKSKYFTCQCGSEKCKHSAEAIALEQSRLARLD
#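 Signal arises when biotinylated H3K9 peptide, once monomethylated, bridges streptavidin donor and antibody-captured acceptor beads. Enzyme at 20 nM was preincubated 15 min with test compounds; peptide 500 nM and SAM 20 uM then reacted for 2 h.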
# JMJD2A Tudor inh = JMJD2A Tudor domain (human) inhibition. O75164. AlphaScreen JMJD2A-Tudor / H3K4me3 peptide binding. Potency, µM (doses to about 114 µM), without a hit: at the highest dose activity change, negative = inhibition, actives largely listed as inhibitors. 4.4% of 390,000 active; further: on the % scale 0 is the no-effect control and ±100 the full control effect; nearly all actives have a fitted effect of over 50% in size
# HP1b chromo inh = inhibitors of HP1-beta chromodomain binding to methylated histone tails | P83916 | AlphaScreen HP1-beta / biotin-H3K9me3 peptide binding | Potency, µM (doses to about 114 µM), inactives show at the highest dose activity change, negative = inhibition, most hits filed as inhibitors | 0.56% of 390,000 active; further: nearly all actives have a fitted effect of over 70% in size
# Target sequence (P83916 whole entry, looked up): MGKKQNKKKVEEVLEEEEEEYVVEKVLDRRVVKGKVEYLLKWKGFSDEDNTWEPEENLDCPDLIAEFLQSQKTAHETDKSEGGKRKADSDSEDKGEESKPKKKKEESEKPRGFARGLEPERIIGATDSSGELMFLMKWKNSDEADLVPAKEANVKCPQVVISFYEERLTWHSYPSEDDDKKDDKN
#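 HP1-beta protein (50 nM final) preincubated 30 min at room temperature with biotinylated H3(1-18)K9me3 peptide (50 nM) in PBS pH 7.4, 0.01% Tween-20, then compound added for 30 min. AlphaScreen streptavidin donor/nickel chelate acceptor beads (10 ug/mL final), 30 min dark, luminescence read.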
# Sfp PPTase inh = blocks B. subtilis Sfp PPTase activity; Potency, µM, inactives show largest response in the series, negative = inhibition, hits mostly inhibitors; 3.5% of 310,000 active; AID 1490; Biochemical Sfp PPTase activity, qHTS; Q9F4F7;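 further: the enzyme is Sfp with the accession as filed and its product quenches rhodamine fluorescence; 0% = enzyme reaction without inhibitor and -100% = no enzyme wells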
#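 After 15 min at room temperature with compound, 15 nM Sfp received 5 uM rhodamine-CoA plus 12.5 uM BHQ-2-ybbR (50 mM Hepes pH 7.6, 10 mM MgCl2). Rate came from the fluorescence difference over 30 min, ex 525/em 598 nm.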
# 12-LOX inh = blocks human arachidonate 12S-lipoxygenase. P18054. AID 1671190. Potency, µM (top dose mostly 108 µM), for inactives: at the top dose activity change, negative = inhibition, hits mostly inhibitors. purified 12hLO, xylenol orange hydroperoxide absorbance. 1.1% of 580,000 active; further: on the % scale 0 is the no-effect control and ±100 the full control effect
#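 Purified human 12hLO at 150 nM in 25 mM Hepes, 0.01% Triton X-100, pH 7.0, preincubated 15 min at room temperature with compound. Reaction started with 40 uM arachidonic acid, 30 min at room temperature. Hydroperoxide measured by Fe-xylenol orange, 573/405 nm absorbance ratio.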
# The depositor's hits bear a star; ? = inconclusive; · = no result shown; [ ] = another dose, or the depositor's remark. An excerpt weighted towards active compounds, which were near 8.7% of everything screened. The call rests on the fitted dose curve; in most records, active means well fitted curve in the direction sought with a large enough effect; inconclusive means small, poorly fitted or top-dose-only effect, or another doubt; inactive means no such curve, though single readings can be large; an effect the other way counts as inactive or inconclusive. Potency means the concentration at half of the fitted maximal effect.
SMILES,BAZ2B block,G9a inh,JMJD2A Tudor inh,HP1b chromo inh,Sfp PPTase inh,12-LOX inh
N#Cc1ccccc1OCC(=O)N1CCC(c2nc3ccccc3o2)CC1,·,·,·,·,·,-26%
c1coc(Cn2cccc2)c1,·,·,·,·,·,11%[176 µM]
CCCc1nc2c(C)cc(C)cc2c(N)c1CC,-34%,?,4.5µM*,-11%,0%,?
COCc1noc([C@@H]2CN(Cc3ccoc3)C[C@H]2COC)n1,·,·,·,·,·,28%
O=C(N/N=C/c1c[nH]c2ccccc12)C1COc2ccccc2O1 (configuration not stated),-36%,7%[59 µM],-11%,5%,9%,-21%
Cc1ccc(NCCN(C)C)c2c(=O)c3cc(O)ccc3sc12,·,·,40µM*,?,·,?
CS(=O)(=O)Nc1cccc(NC(=O)c2ccc(-n3ccnc3)c3ccoc23)c1,·,·,·,·,·,10µM*
CC1(C)CC(=O)C(CC2CCCCC2=O)C(=O)C1 (configuration not stated),1%,31%[59 µM],-20%,36%,12%,107%
COCCCN1C(=O)C(O)=C(C(C)=O)C1c1ccccn1 (configuration not stated),-34%,?,79µM*,-3%,8%,?
COc1cccc(CN2C(=O)C3(CCOCC3)CC2c2nnnn2C(C)(C)C)c1OC (configuration not stated),·,·,·,·,·,28%
COc1ccc(OC)c(-c2nnc(NC(=O)C(C)Sc3nncn3C)s2)c1 (configuration not stated),-5%,32µM*,1%,34%,?,12%
COc1ccc(CN2CCNC(=O)C2CC(=O)NCc2cnn(C)c2)cc1OC (configuration not stated),-1%,50µM*,-16%,84%,9%,-1%
Cc1cc(C)nc(NS(=O)(=O)c2ccc(NC(=O)Cn3c(=O)oc4ccccc43)cc2)n1,7%,79µM*,-3%,43%,-18%,1%
Cc1ccsc1C(=O)N1CCC2(CC1)NC(=O)N(c1ccccc1)N2,·,·,·,·,·,7.1µM*
c1ccc2[nH]c(CN3CCCCCC3)nc2c1,-15%,28µM*,-16%,25%,-2%,18%
CN(C(=O)c1ccco1)c1nc(-c2ccccc2)cs1,-33%,11%[59 µM],-8%,118%,1%,0%
COCc1nc(C2CCCN(C(=O)c3cnccn3)C2)no1 (configuration not stated),·,·,·,·,·,12%
N#Cc1cccc(NC(=O)Cn2c(=O)c3c(ncn3C3CCCC3)n(Cc3ccccc3)c2=O)c1,·,·,·,·,·,-8%
Cc1ccc(Cn2c(C3CCN(C(=O)c4cccc(F)c4)CC3)n[nH]c2=O)cc1,·,·,·,·,·,45µM*
S=C(Nc1ccccc1)N(Cc1ccccc1)Cc1ccncc1,-12%,-7%[59 µM],-6%,40%,8%,?
CCN(CC)CCNC(=O)c1cn(-c2ccccc2)nc1-c1cccs1,?,0%,-3%[57.1 µM],40%,4%,2%
O=C(NC1CCCCC1)[C@@H]1C[C@@H](O)CN1C1CCN(C(=O)c2cccnc2)CC1,·,·,·,·,·,46%
CC(=O)C1=C(C)NC(SCC(=O)c2ccc(Cl)cc2)=C(C#N)C1CC(C)C (configuration not stated),?,0.79µM*,?,38%,13µM*,-14%
CCNCc1ccc(C)o1,·,·,·,·,·,4%
CC1(NC(=O)CC[N+](C)(C)CCO)CS(=O)(=O)CC1S(=O)(=O)[O-] (configuration not stated),50µM*,?,·,·,-8%,?
SMILES,BAZ2B block,G9a inh,JMJD2A Tudor inh,HP1b chromo inh,Sfp PPTase inh,12-LOX inh
Cc1ccc(SC(C)C(=O)Nc2cccc(F)c2)cc1 (configuration not stated),·,·,·,·,·,0%
CCN(CC)CCNC(=S)Nc1ccc2nc(N3CCN(CC)CC3)cc(C)c2c1,-11%,45µM*,-20%,-7%,13%,-16%
Fc1ccc2nc(CO[C@H]3CN(CC4CC4)C[C@H]3F)[nH]c2c1,·,·,·,·,·,41%[176 µM]
Cc1cc(Cn2nnnc2-c2ccncc2)cc(C)c1O,-11%,35µM*,-6%,47%,11%,-11%
COC(=O)c1ccccc1NC(=S)NC(=O)c1ccc2c(c1)OCO2,-19%,40µM*,-8%,9%,-14%,?
Oc1ccc(C2CNCc3sccc32)cc1O (configuration not stated),15%,3µM*,50µM*,?,·,?
O=S(CC(O)c1ccccc1)c1ccccc1 (configuration not stated),·,·,·,·,·,28µM*
COCCCn1c(=S)[nH]c(C)c(C)c1=O,10%,·,22µM*,27%,?,?
COc1ccc2nc(C)cc(NCCN3CCOCC3)c2c1,5%,45µM*,-12%,-10%,10%,-5%
CCN(CC)c1ccc(NS(=O)(=O)c2cc3[nH]c(=O)c(=O)[nH]c3cc2C)c(C)c1,50µM*,14µM*,45µM*,-29%,·,45µM*
Cc1cccc(N=C2NN=C(c3ccc4c(c3)OCCO4)CS2)c1,-39%,19%[12.7 µM],-21%,-22%,-25%,-18%
c1ccc(-c2nc(SCc3ncc(-c4ccccc4)o3)n[nH]2)cc1,·,·,·,·,·,7%
CC/C=C(/C)C(=O)NCc1sccc1C,·,·,·,·,·,3%
CC1(C)N=C(c2ccccc2)C(=O)N1CC(=O)NC1CCc2ccccc21 (configuration not stated),·,·,·,·,·,23%
CS(=O)(=O)Cc1nc2ccccc2oc1=O,-22%,40µM*,26%,20%,?,-3%
COc1ccccc1CN1CCN(Cc2ccc3ccccc3c2)CC1,22µM*,7.9µM*,8.9µM*,?,?,?
Cn1c(O)c(N=Nc2ccc(F)cc2)c2ccccc21,-3%,25µM*,-31%,?,-27%,18µM*
O=C(/C=C/c1ccco1)NC(=S)NNC(=O)c1ccco1,2%,11µM*,-21%,-4%,-6%,-11%
Cc1cc(C)c(NC(=O)CN(C)C(=O)c2cc(=O)c3ccccc3o2)c(C)c1,·,·,·,·,·,-57%
Brc1ccccc1OCCCCCN1CCOCC1,56µM*,40µM*,4.5µM*,?,-28%,?
O=C(c1c(OCC2CC2)cc(=O)n2c1CCOCC2)N1CCOCC1,·,·,·,·,·,15%
COc1ccc(S(=O)(=O)N2CCN(CC(=O)Nc3cccc(OC)c3)CC2)cc1,-17%,15%,-6%,12%[57 µM],5%,4%
Cc1ccc(C(NC(=O)N2CCN(C)CC2)C(Cl)(Cl)Cl)cc1F (configuration not stated),·,·,·,·,·,-27%
C=CCc1ccc(OCC(O)CN2CCN(Cc3ccc(Cl)cc3)CC2)c(OC)c1 (configuration not stated),?,50µM*,-20%[57.1 µM],12%,-24%,?
O=C(CSc1nnc(-c2ccco2)n1C1CCCCC1)Nc1ccccc1C(=O)NC1CC1,·,·,·,·,·,0%
CC(C)Cc1cc(C(=O)N2CC(OCc3ccc(F)cc3)C2)on1,·,·,·,·,·,43%
